Screening results from PubChem BioAssay.
The list is not random: actives were taken first. Their share in the collection is about 1.5%.
MRP-1 activ – MRP-1 activation | H69AR cells + doxorubicin, viability rescue, CellTiter-Glo | viability increase, % at 10 µM | 140,000 compounds, 0.61% hits;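 active = viability gain under doxorubicin at or above a set limit, the compound median plus 3 SD, cut at about 4.7% in these data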;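 also: MRP-1 overexpressing cells given doxorubicin 25 µM after compound pretreatment; 18-22 h compound pretreatment then 72 h with doxorubicin before readout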
MRP reversal – MRP-mediated drug resistance reversal; H69AR cells + 2 uM doxorubicin, CellTiter-Glo, 72 h; differential viability (reversal), % at 10 µM; 85,000 compounds, 0.04% hits;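 active = viability drop by adding the cancer drug above about 55%, with treated viability meeting a 40% cutoff, limit read from the data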;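 also: larger differential means the compound sensitizes cells more to doxorubicin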
hDAT+cocaine – changed human dopamine transporter uptake under cocaine IC80. AID 449768. B-score at 10 µM. 110,000 compounds, 1.3% hits. LLC-PK1 hDAT cells, [14C]-dopamine uptake with cocaine IC80; actives deviate in either direction. Q01959;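 active = Z score or B-score, a plate-position-corrected score, falls beyond the plate's 99.7% confidence bounds, in either direction; inactive = both scores lie inside the 99.7% bounds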
Target sequence (Q01959 whole entry, looked up): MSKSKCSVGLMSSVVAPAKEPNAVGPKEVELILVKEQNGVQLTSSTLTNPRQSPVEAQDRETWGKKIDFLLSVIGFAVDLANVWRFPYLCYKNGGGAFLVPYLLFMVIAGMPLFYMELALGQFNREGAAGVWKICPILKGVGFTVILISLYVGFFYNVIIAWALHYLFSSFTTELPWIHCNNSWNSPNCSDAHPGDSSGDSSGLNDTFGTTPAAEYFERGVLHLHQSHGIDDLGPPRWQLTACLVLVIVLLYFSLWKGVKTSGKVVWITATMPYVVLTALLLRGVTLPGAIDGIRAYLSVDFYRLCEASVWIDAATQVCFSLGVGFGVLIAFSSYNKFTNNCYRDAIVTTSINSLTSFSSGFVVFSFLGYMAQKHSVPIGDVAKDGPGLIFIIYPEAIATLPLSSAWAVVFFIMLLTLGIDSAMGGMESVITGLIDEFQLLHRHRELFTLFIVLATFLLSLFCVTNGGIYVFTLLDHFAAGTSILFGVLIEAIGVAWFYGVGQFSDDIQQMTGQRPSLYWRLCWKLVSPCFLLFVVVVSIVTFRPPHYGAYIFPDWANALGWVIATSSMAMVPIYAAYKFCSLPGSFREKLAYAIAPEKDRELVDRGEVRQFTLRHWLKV
A number is an active result; - = inactive; . = not tested or not shown.

SMILES	MRP-1 activ	MRP reversal	hDAT+cocaine
O=C(CSc1nnc(C2CC2)n1Cc1ccccc1)c1ccc(S(=O)(=O)N2CCOCC2)cc1	-	-	-
O=C(Cc1cccs1)Nc1cccc(-c2nc3cc4ccccc4cc3[nH]2)c1	-	.	.
CCn1c(COc2ccc(=O)n(-c3ccccc3)n2)nnc1SCc1ccccc1C	-	.	-
N/C(Cc1cccs1)=N\OC(=O)COc1ccc(Br)cc1	5.3	-	-
Cc1cc(C)nc(SCc2nnc(SCC(=O)N3CCCc4ccccc43)n2C)n1	-	-	-
Cc1cc2ccccc2n1CCNC(=O)Cc1ccccc1	-	-	-
CC1CN(Cc2cc(=O)n3ccsc3n2)CC(C)O1 (centres undefined)	-	-	-
Cc1ccc(NCc2nnc(SCC(=O)NCc3ccco3)n2CC2CCCO2)cc1Cl (centres undefined)	-	-	-
Nc1nc(CN2CCN(c3ccc(F)cc3)CC2)nc(N2CCCc3ccccc32)n1	-	-	-2.7
O=c1cc(/C=C/c2c(F)cccc2Cl)[nH]c2ccccc12	-	.	.
Cc1ccsc1C(=O)NNC(=O)Nc1ccc(Cl)c(Cl)c1	-	.	-
CCn1cc(C(=O)NCc2ccc3c(c2)OCO3)c(=O)c2cc(F)c(N3CCN(C(=O)c4ccco4)CC3)cc21	-	-	-
Cc1occc1-c1nnc(SCC(=O)c2ccc(F)cc2)o1	-	-	-
CC(C)=CCOc1ccc([C@@H]2COc3c(ccc4c3C=CC(C)(C)O4)C2)c(O)c1	.	.	-
O=C(NCCCN1CCOCC1)c1onc(CSc2ccccn2)c1C(=O)NCCCN1CCOCC1	.	.	-
COc1ccc(NC(=O)CN2C(=O)C(C)Oc3ccccc32)c(OC)c1 (centres undefined)	-	-	2.3
Cc1ccc(C(=O)Nc2cc(C)c(OCC(=O)N3CCOCC3)c(C)c2)cc1	-	-	2.3
O=S(=O)(c1ccccc1)N1CCN(C2CCN(Cc3ccccc3)CC2)CC1	-	-	-
COc1cc(C)c(/C=C/C(C)=C/C=C/C(C)=C/C(=O)O)c(C)c1C	.	.	-
CC(C)CNC(=O)c1c(N)n(/N=C/c2ccccn2)c2nc3ccccc3nc12	5.1	-	-
O=C(NCC1CC1)c1cc(-c2ccccc2)nn1CC1CC(c2cccnc2)=NO1 (centres undefined)	.	.	-
O=c1c2ccccc2oc2cc(C#CC3(O)CCCCC3)ccc12	.	.	2.2
CC1CCc2nn(CC(=O)NCCC3=CCCCC3)cc2C1 (centres undefined)	-	-	7.5
CCC1(C)Cc2c(sc3nnn(CC(=O)Nc4ccccc4C)c(=O)c23)CO1 (centres undefined)	-	.	-
N#Cc1ccc(C(=O)NCC(c2ccco2)N2CCCCC2)cc1 (centres undefined)	-	-	2
SMILES	MRP-1 activ	MRP reversal	hDAT+cocaine
CC(=O)c1cc(C(=O)Nc2ccc(C(=O)O)cc2)oc1C	-	-	-
COc1ccc(-c2coc3cc(OC)cc(O)c3c2=O)cc1	-	-	-2.4
COc1ccc2[nH]c3c(NCCN(C(C)C)C(C)C)ncnc3c2c1	-	-	-
O=c1c2c([nH]c3ccc(Br)cc13)CCCC2	.	-	-
COc1ccc(-c2coc3cc(O)cc(O)c3c2=O)cc1	-	-	-
CCSc1nnc(NC(=O)C2CCN(S(=O)(=O)c3c(C)c(C)cc(C)c3C)CC2)s1	-	.	.
COc1cc(/C=C2\SC(=S)N(Nc3ccccc3)C2=O)ccc1O	-	.	.
CC1=C(C(=O)OCCOc2ccccc2)C(c2ccc(C)o2)C2=C(CC(C)(C)CC2=O)N1 (centres undefined)	-	-	3.66
COC(=O)/C(=C/Nc1ccccc1)[N+](=O)[O-]	-	-	-
Cc1ccc[n+](-c2[nH]c(=O)sc2/C=N/NC(=O)c2ccccc2[O-])c1	-	.	.
CCn1c(COc2ccc(C)cc2)nnc1SCc1ccc(C#N)cc1	-	-	3
O=C(Nc1ccncc1)c1ccc2c(c1)C(=O)N(C1CCCCC1)C2=O	-	-	-
O=C1c2cccc(Cl)c2C(=O)c2c1cccc2N1CCCC1	.	.	-
CN(C)CCOc1ncnc2c1oc1ccccc12	-	-	-
OC(COCc1ccc(Cl)cc1)CN1CCN(c2ccccn2)CC1 (centres undefined)	-	.	.
CC1(c2nnc(-c3ccc(F)cc3)o2)CC(c2cccnc2)=NO1 (centres undefined)	.	.	-
CCCCCC(=O)NC(=S)Nc1ccc(Cl)cn1	-	.	.
COCCCn1c(SCc2cccc(C(F)(F)F)c2)nc2cc(OC)c(OC)cc2c1=N	-	.	-
Cc1c(-c2ccccc2)oc2c(C(=O)OCC(=O)Nc3ccc(C(N)=O)cc3)cccc2c1=O	-	.	.
CCCn1c(C)cc(C(=O)COC(=O)CN=C2NS(=O)(=O)c3ccccc32)c1C	-	.	.
COCCCn1c(SCC(=O)N2CC(=O)Nc3ccccc32)nnc1-c1ccoc1C	-	-	-2.4
CCn1c(COc2ccc(C)cc2)nnc1SCC(=O)C(C)(C)C	-	-	-
CCn1c(COc2ccc(Cl)cc2)nnc1SCc1nc2ccccc2[nH]1	6.8	-	-
O=c1cc(-c2cccc3ccccc23)[nH][nH]1	-	-	2.4
COc1cc(C(=O)N2CCC(O)(c3ccccc3)CC2)cc(OC)c1OC	-	.	-
SMILES	MRP-1 activ	MRP reversal	hDAT+cocaine
O=C(CCN1C(=O)/C(=C/C=C/c2ccccc2)SC1=S)Nc1cccnc1	-	.	.
N=c1n(CCO)c2ccccc2n1CCOc1ccc(Cl)cc1Cl	-	-	3
Cc1ccccc1N=Cc1c(O)n(-c2nccs2)c(=O)c2ccccc12	-	.	.
COc1ccc(NS(=O)(=O)c2cc(NC(=O)CNC(=O)c3cccc(OC)c3)ccc2C)cc1	-	.	.
CN1CCCc2cc(C=O)ccc21	-	-	-
Cc1cccc(/C=N/NC(=O)C(C)Nc2cccc3ccccc23)n1 (centres undefined)	-	-	2.5
COc1ccc(CNC(=O)OCCN2CCN(Cc3ccccc3)CCC2=O)cc1	-	.	-
CCC1(C)Cc2c(sc3nnn(Cc4ccccc4Cl)c(=O)c23)CO1 (centres undefined)	8.0	.	-
Cc1nc2sc(C(c3ccccc3)N3CCN(c4ccccc4F)CC3)c(O)n2n1 (centres undefined)	-	-	-
C#CCNC(=O)C1=C[C@@H](c2ccc(C(F)(F)F)cc2)C[C@@H](OCCCCO)O1	.	.	-
O=C(COC(=O)C1CCN(S(=O)(=O)c2ccc3c(c2)OCCO3)CC1)Nc1cccc2ccccc12	-	.	.
COc1ccc(S(=O)(=O)N2CCN(C3CCN(Cc4ccccc4)CC3)CC2)cc1	-	-	-1.8
Cc1cccc2c(CC(=O)Nc3ccccc3)noc12	-	.	.
CC1(OC(=O)C2CCCC2)C(=O)C=C2C=C(c3ccsc3)N(C(CO)CO)C=C2C1=O (centres undefined)	.	.	-
CC(=O)NN1C(=O)/C(=C\c2ccc(C)cc2)SC1=S	10.8	.	-
O=C(CSc1nc2ccccc2n1-c1ccccc1)Nc1ncc(Cl)cc1Cl	-	.	.
Cc1cccc(C(=O)NCCc2csc(C)n2)c1	-	-	-
Cc1cc(CNC(=O)C2(C(F)(F)F)CC(CCCO)CCCO2)nn1C (centres undefined)	.	.	-
Cc1ccccc1Nc1nc(N)nc(CSc2nc3ccccc3c(=O)n2CCCO)n1	-	-	2.7
O=C(C1=C[C@H](c2csc3ccccc23)C[C@H](OCCCCO)O1)N1CCN(Cc2ccc3c(c2)OCO3)CC1	.	.	2.6
O=C(CSc1nnc(Cc2ccccc2)o1)N1CCCc2ccccc21	-	-	2.6
COc1ccc(C(=O)Nc2nc3ccccc3[nH]2)cc1OC	-	64	-
